A selection: hits, their analogues and other compounds. The true share with any hit is near 2.6%.
PAFAH2 FP inh – PAFAH2 (human) inhibition; Q99487; AID 492956; 340,000 compounds, 0.99% hits; recombinant PAFAH2, FP-rhodamine activity probe, fluorescence polarization; inhibition, % at 3.39 µM;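 active = inhibition above the mean over all tested compounds plus 3 SD, cut at about 30% in these data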;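 also: inhibitors block probe labeling of enzyme so polarization drops; 0% = enzyme with DMSO and 100% = wells lacking PAFAH2 protein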
PKA-R2B activ – activators of human PKA-R2B complex; activation, % at 11.4 µM; PKA-R2B holoenzyme dissociation, Cy5-IP20 fluorescence polarization; R2B truncated from residue 108, S112A mutant; 0% DMSO only, 100% 113 µM cGMP; P22694+P31323; 340,000 compounds, 0.079% hits;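 active = activation above a cutoff set at the mean over all compounds plus 3 SD, cut at about 18% in these data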;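 also: higher means more holoenzyme dissociation and a rise in polarization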
pPAFAH FP inh – pPAFAH (human) enzyme inhibition; Q13093; AID 463082; inhibition, % at 3.39 µM; recombinant pPAFAH, FP-rhodamine probe fluorescence polarization; 330,000 compounds, 1.5% hits;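 active = inhibition above the mean inhibition across the screen plus 3 SD, cut at about 25% in these data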;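 also: inhibitors block binding of the rhodamine activity-based probe so polarization drops; 0% = enzyme with DMSO and 100% = wells lacking pPAFAH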
Target sequence (Q13093 whole entry, looked up): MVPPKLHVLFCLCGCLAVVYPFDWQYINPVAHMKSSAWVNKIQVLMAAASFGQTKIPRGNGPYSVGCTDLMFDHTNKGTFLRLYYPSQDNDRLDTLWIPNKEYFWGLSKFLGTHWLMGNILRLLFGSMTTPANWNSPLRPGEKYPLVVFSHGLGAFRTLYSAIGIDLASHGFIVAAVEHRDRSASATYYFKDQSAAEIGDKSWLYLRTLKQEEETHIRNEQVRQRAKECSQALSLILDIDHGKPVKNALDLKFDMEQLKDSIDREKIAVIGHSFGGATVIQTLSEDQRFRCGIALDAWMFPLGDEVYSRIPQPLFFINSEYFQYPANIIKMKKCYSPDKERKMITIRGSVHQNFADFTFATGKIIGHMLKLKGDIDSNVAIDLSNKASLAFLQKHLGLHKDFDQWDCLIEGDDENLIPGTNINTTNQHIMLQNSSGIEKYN
PAFAH1B2 inh – blocks human PAF acetylhydrolase 1b catalytic subunit 2; recombinant PAFAH1B2, FP-rhodamine activity probe, fluorescence polarization; AID 492953; inhibition, % at 3.39 µM; 340,000 compounds, 1.2% hits;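 active = inhibition above the mean of all tested compounds plus 3 SD, cut at about 24% in these data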;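 also: 0% = enzyme with DMSO and 100% = wells lacking PAFAH1B2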
PAFAH1B3 inh – inhibitors of human PAFAH1B3; 340,000 compounds, 0.28% hits; inhibition, % at 3.39 µM; recombinant PAFAH1B3, FP-rhodamine probe, fluorescence polarization; Q15102;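 active = inhibition above the screen-wide average of all tested compounds plus 3 SD, cut at about 25% in these data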;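 also: 0% = enzyme with DMSO only and 100% = wells lacking PAFAH1B3 protein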
Target sequence (Q15102 whole entry, looked up): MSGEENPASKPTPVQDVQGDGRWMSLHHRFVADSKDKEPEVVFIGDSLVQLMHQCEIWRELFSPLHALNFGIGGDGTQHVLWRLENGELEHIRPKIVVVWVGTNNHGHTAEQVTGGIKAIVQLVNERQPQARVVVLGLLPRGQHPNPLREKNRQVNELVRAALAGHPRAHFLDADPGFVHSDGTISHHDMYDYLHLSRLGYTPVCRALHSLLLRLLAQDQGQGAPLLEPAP
PKA-R1A activ – activators of PKA-R1A complex; PKA-R1A dissociation, Cy5-IP20 fluorescence polarization; scaled: DMSO 0%, 113 µM cGMP 100%; activation, % at 11.4 µM; 340,000 compounds, 0.083% hits;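 active = percent activation above the mean of all tested compounds plus 3 SD, cut at about 19% in these data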;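 also: higher means more PKAc released from R1A so a rise in polarization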
The depositor's hits bear a star; · = not tested or not shown.

SMILES	PAFAH2 FP inh	PKA-R2B activ	pPAFAH FP inh	PAFAH1B2 inh	PAFAH1B3 inh	PKA-R1A activ
COc1ccc(Cn2c(O)c(C=Nc3ccc(OC)cc3)c3ccccc3c2=O)cc1	0.7	-7.6	-1.0	-1.6	2.4	-0.7
COc1cc(Cl)c(CN2CCCC(CO)(Cc3cccc(Cl)c3)C2)cc1OC (stereo not drawn)	-4.4	-3.3	1.9	1.5	0.9	2.2
C/C(=N\O)C1/C(=N/O)CC2C1C2(C)C (stereo not drawn)	8.6	0.2	2.5	33.7*	-2.9	-0.6
O=C(CCS(=O)(=O)c1ccc2c(c1)NC(=O)CS2)NCCc1ccc(Cl)cc1	1.4	-7.4	5.0	26.0*	5.8	2.9
CC(=O)c1ccc(Nc2nc3ccccc3nc2NS(=O)(=O)c2cccs2)cc1	18.2	-4.1	26.9*	1.0	5.5	2.2
O=C(O)CSc1nc2ccccc2s1	-0.9	-9.0	0.2	5.1	8.7	2.1
O=C(COC(=O)c1cc(Cl)nc(Cl)c1)NCc1ccc2c(c1)OCO2	0.5	-1.1	-0.9	3.0	-1.6	-8.7
Cc1cc(C)c(C(=O)COC(=O)c2ccc(NC(=O)CC#N)cc2)cc1C	-22.8	4.3	24.9*	-13.4	-8.6	-7.2
NC(c1ccncc1)c1ccc(Cl)cc1 (stereo not drawn)	·	-2.5	·	·	·	7.5
CCCCN(CCCNC(=O)C1CCN(S(=O)(=O)N2CCOCC2)CC1)c1ccccc1	2.1	-8.7	28.2*	1.5	-5.4	-2.3
Cc1cc(C)nc(NNS(=O)(=O)c2ccc(Cl)cc2)n1	9.8	-8.2	1.2	26.1*	9.5	5.4
CC(=O)Nc1ccc(C=NNc2ccc([N+](=O)[O-])cc2S(=O)(=O)Nc2ccccc2C(=O)O)cc1	1.4	0.7	26.1*	3.5	2.1	-7.4
Cc1ccc(Cl)c(NC(=O)COC(=O)c2nn(-c3ccccc3)cc2O)c1Cl	-4.8	1.3	2.3	-5.8	0.1	-0.4
Cc1cccc(CS(=O)(=O)Cc2ccc(C(=O)NCCCN3CCCC3)o2)c1	-2.5	-4.1	32.7*	-5.7	6.0	-8.9
O=C(CSc1nnc(CNC(=O)c2cccs2)o1)Nc1cccc(C(F)(F)F)c1	3.8	0.8	2.9	26.1*	3.9	-11.8
CCN(Cc1ccccc1)c1ccc(/C=N/NS(=O)(=O)c2ccc(C)c([N+](=O)[O-])c2)cc1	0.7	-6.5	3.2	28.2*	5.1	-1.0
CC1CCN(C(=O)COC(=O)c2ccccc2NCCO)CC1	·	-6.7	·	·	·	-4.9
COc1ccccc1N1CCN(CCCN=C2CC(=O)N(C)C(=O)N2C)CC1	5.2	-1.2	-2.0	-0.1	12.3	-4.2
CC(=O)Nc1cc(OC(C)=O)c2nonc2c1OC(C)=O	7.9	1.8	17.8	34.0*	68.4*	-0.7
OCC[C@@H]1C[C@H](O)[C@@H](O)[C@@]2(Cc3ccccc3CCO2)O1	0.1	2.8	-1.5	3.0	0.2	6.5
O=C(COC(=O)C1CCC(=O)N1)Nc1cccc([N+](=O)[O-])c1 (stereo not drawn)	-9.9	-4.0	-1.4	4.0	10.7	-1.6
Oc1c(Br)cc(Br)cc1C=Nc1cccc2ncccc12	13.9	-5.9	27.8*	3.8	8.4	-12.4
CNC(=S)N(CCc1c(C)[nH]c2ccc(F)cc12)Cc1cccnc1	-0.2	7.5	8.5	2.0	1.9	-4.9
CCN1C(=O)N(C)C2(c3ccccc3)N(C)C(=O)N(C)C12c1ccccc1 (stereo not drawn)	5.2	-15.1	-2.7	38.4*	1.6	4.8
COC1=C/C(=C/c2c(N)n3nc(CC(=O)N4CCCC4)sc3nc2=O)C=CC1=O	3.8	4.0	11.1	8.1	3.3	-6.1
SMILES	PAFAH2 FP inh	PKA-R2B activ	pPAFAH FP inh	PAFAH1B2 inh	PAFAH1B3 inh	PKA-R1A activ
O=[N+]([O-])c1cc(Cl)cc(/C=N/NC(=S)Nc2ccc(S(=O)(=O)N3CCOCC3)cc2)c1O	41.9*	-5.4	51.9*	37.2*	22.7	-0.8
COc1ccc(NC(=S)N(CCCN2CCOCC2)C(C)c2cc3cccc(OC)c3o2)cc1 (stereo not drawn)	5.7	-4.2	27.8*	-1.4	7.2	2.5
COc1ccc(Nc2nc(NCCO)nc(N3CCCC3)n2)cc1	-1.4	0.3	4.3	0.2	4.9	11.8
Cn1cccc1C(=O)NC(=O)COC(=O)c1ccc(S(C)(=O)=O)cc1	-0.8	1.7	2.5	2.4	8.1	3.9
CC[C@H](C)[C@H](NC(N)=O)C(=O)NNC(=O)c1ccc(COc2cccc3cccnc23)cc1	-0.8	-11.7	10.7	3.6	9.7	4.9
CN(CCOc1ccc(Cl)cc1)C(=O)c1cccc(S(=O)(=O)N2CCN(c3ccccc3)CC2)c1	1.2	-6.3	·	4.3	-5.2	-7.7
O=C(COc1cc2oc(=O)c3c(c2cc1Cl)CCC3)NCCCn1ccnc1	4.7	-8.4	2.2	-1.4	5.9	-7.9
Cc1nc(SCCC(=O)O)c2cc(-c3ccccc3)sc2n1	-2.1	-5.0	1.8	49.8*	-2.7	9.8
CC(=O)OCc1c(C(F)(F)F)nn(C)c1SCc1ccc(Cl)cc1	1.7	-3.5	1.7	29.5*	3.5	-3.8
Cc1nc(N/N=C/c2cccc([N+](=O)[O-])c2)cc(N2CCCCC2)n1	·	0.6	·	·	·	8.2
CC1CC(NC(=O)CCn2c(=O)oc3ccccc32)CC(C)(C)C1 (stereo not drawn)	44.2*	5.6	2.6	37.8*	7.2	11.5
CCOc1cc(/C=N/Nc2ccc(S(=O)(=O)Nc3ccccc3C(=O)O)cc2[N+](=O)[O-])cc(Cl)c1O	·	0.4	·	·	·	10.7
CN(CC(=O)Nc1ccccc1Cl)CC(=O)N1CCc2ccccc21	7.1	10.8	0.7	1.1	10.9	1.0
CCn1cc([N+](=O)[O-])c(C(=O)Nc2ccn(C34CC5CC(CC(C5)C3)C4)n2)n1	1.1	1.0	-3.1	29.0*	9.2	10.3
O=C(O)c1cc(N/N=C/c2c[nH]c3ccccc23)ccc1Cl	24.4	-5.3	11.5	1.5	-5.2	-11.7
O=C(Cc1ccccc1)NCCSCc1ccc(Cl)cc1	4.6	1.7	24.3	28.8*	11.9	-5.0
Cc1ccccc1C(=O)OCn1nnc2ccccc2c1=O	9.0	-5.5	6.8	7.2	3.2	-6.2
Cc1ccc(Cn2cc(CCC(=O)O)c3ccccc32)cc1	2.3	0.9	7.1	8.9	3.4	-1.0
COc1ccc(C2=CC3=C(Br)C(=O)C(C)(OC(=O)c4cccs4)C(=O)C3=CO2)cc1 (stereo not drawn)	10.4	0.7	28.2*	9.1	1.0	-0.1
